Only some compounds are listed: those with a hit (about 17% of all), similar ones and a draw of the others.
HepG2 viability: HepG2 cytotoxicity, counter-screen for TGF-b inhibitors; HepG2 CAGA-GFP viability, ATP luminescence, 18 h; 410,000 tested, 0.76% active; Potency, µM (series often up to 46.1 µM), for the others: at the highest dose activity change, negative = cytotoxicity, hits mostly cytotoxic; AID 588856
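HepG2 CAGA-GFP cells (1000/well, DMEM with 1% FBS) received compound, then TGF-beta at 500 pg/mL final, and were incubated 18 hours at 37 degrees C. Viability was read by CellTiter-Glo luminescence. Media-only wells were set as complete cell-killing and DMSO as no toxicity.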
DT40 TDP1 no CPT: qHTS for Inhibitors of human tyrosyl-DNA phosphodiesterase 1 (TDP1): qHTS in cells in absence of CPT | DT40 Tdp1-/- hTDP1 cells, no CPT, ATP luminescence, 48 h | Potency, µM (top dose mostly 46.2 µM), without a hit: top-dose activity change, negative = growth inhibition, most hits filed as inhibitors | 420,000 tested, 15% active | AID 686978, 2013; further: on the % scale 0 is the no-effect control and ±100 the full control effect; nearly all actives have a fitted effect of over 55% in size
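Luminescent ATP content (CellTiter-Glo) served as the growth readout. Knockout chicken DT40 cells expressing human TDP1 were exposed to compounds without camptothecin for a minimum 48 hr at 37 °C.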
TDP1 cell CPT: growth inhibition of DT40 Tdp1-/-;hTDP1 cells with camptothecin (screen for TDP1 inhibitors); 420,000 tested, 12% active; Potency, µM (titrated, usually from 46.2 µM), without a hit: at the highest dose activity change, negative = growth inhibition, most hits filed as inhibitors; chicken DT40 Tdp1-/-;hTDP1 cells + 20 nM CPT, ATP luminescence, 48 h; AID 686979; further: on the % scale 0 is the no-effect control and ±100 the full control effect; nearly all actives have a fitted effect of over 55% in size
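Cell growth measured by CellTiter-Glo luminescence after a minimum 48 h, 37 C compound exposure with 20 nM CPT in Tdp1-knockout DT40 cells stably expressing hTDP1, seeded 400/well; qHTS titration format.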
ATXN2 expr inh: inhibitors of ATXN2 expression | HEK-293 ATXN2-luciferase reporter, luminescence, 24 h | Potency, µM (doses to about 57 µM), for the others: top-dose activity change, negative = inhibition, hits mostly inhibitors | 360,000 tested, 0.72% active; further: on the % scale 0 is the no-effect control and ±100 the full control effect; nearly all actives have a fitted effect of over 55% in size
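ATXN2-luciferase reporter cells (luciferase flanked by upstream and downstream ATXN2 gene portions) were treated 24 h at 37 °C with compounds at up to 57 uM. SteadyGlo luminescence gave expression; GF-AFC fluorescence gave viability.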
TGFb SMAD3 inh: blocks TGF-b signaling; HepG2 CAGA-GFP TGF-b/SMAD3 reporter, GFP fluorescence, 18 h; TGF-beta stimulated, 500 pg/mL final; Potency, µM (top dose mostly 46.1 µM), inactives show at the highest dose activity, negative = inhibition, usual class: inhibitors; 410,000 tested, 1.2% active; further: on the % scale 0 is the no-effect control and ±100 the full control effect; nearly all actives have a fitted effect of over 65% in size
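Using HEPG2 CAGA-GFP reporter cells at 1000 cells/well, we pinned test compounds, stimulated with recombinant TGF-beta (500 pg/mL final) and measured total well GFP after 18 h.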
ATXN viability: cell viability loss in ATXN counter-screen. S2 cells (HEK-293 line with an ATXN2-luciferase reporter) viability, CellTiter-Fluor protease fluorescence, 24 h. Potency, µM (titrated, usually from 56.7 µM), actives largely listed as cytotoxic. 400,000 tested, 0.49% active. AID 651635; further: nearly all actives have a fitted effect of over 40% in size
Starred values were filed as active, the others as inactive; i = inactive; ? = inconclusive; . = no result shown. The call rests on the fitted dose curve; in most records, active means well fitted curve in the direction sought with a large enough effect; inconclusive means small, poorly fitted or top-dose-only effect, or another doubt; inactive means no such curve, though single readings can be large; an effect the other way counts as inactive or inconclusive. Potency means the concentration at half of the fitted maximal effect.

SMILES	HepG2 viability	DT40 TDP1 no CPT	TDP1 cell CPT	ATXN2 expr inh	TGFb SMAD3 inh	ATXN viability
Cc1ccccc1-n1c(O)c(C=NC2CCS(=O)(=O)C2)c2ccccc2c1=O (stereo not drawn)	20%	?	-29%	-6%	0%	?
O=C(Nc1ccc(Br)cc1)c1cc(S(=O)(=O)N2CCc3ccccc32)ccc1F	3%	15µM*	15µM*	-20%	-26%	i
CS(=O)(=O)c1ccc2nc(NC(=O)c3cc4ccccc4o3)sc2c1	-14%	?	?	24%	9%	i
CC1CCN(c2nnc(N3CCC(C)CC3)c3ccccc23)CC1	-2%	?	?	-2%	5%	i
O=S(=O)(c1ccc(SCc2c(F)cccc2Cl)nc1)N1CCCC1	-31%	?	?	.	?	?
Cc1nc2c(OCc3ccc(C(F)(F)F)cc3)cccn2c1N(C)Cc1cccs1	-101%	?	?	?	?	32µM*
Cc1nc(N)sc1-c1csc(Nc2cccc(C(=O)O)c2)n1	9%	7%	-6%	.	13%	i
Cn1c(SCC(=O)Nc2cc(S(=O)(=O)N3CCOCC3)ccc2N2CCOCC2)nnc1-c1ccncc1	-2%	-2%	9%	-12%	5%	i
Cc1cccc(CN2Cc3cccc4c3[C@H](C=CC4)CC2=O)c1	1%	20µM*	16µM*	.	-10%	.
N#Cc1ccc(S(=O)(=O)N2CCN(c3nc(-c4ccccc4)nc4ccccc34)CC2)cc1	.	?	-15%	.	.	.
O=C(Nc1ccc2nc(-c3ccc4nc[nH]c4c3)[nH]c2c1)c1cccs1	-41%	?	-25%	14%	2%	i
CCN(c1ccccc1C)S(=O)(=O)c1nnc(NC(=O)c2ccc(OC)c(OC)c2)s1	-3%	?	-22%	.	0%	.
COc1ccc(NC(=O)CN(Cc2ccco2)Cc2ccco2)cc1S(=O)(=O)N1CCCCC1	-3%	?	23µM*	-6%	1%	?
O=C(/C=C/c1cc(Br)ccc1O)c1ccco1	11µM*	2.6µM*	6.5µM*	?	?	.
Cc1ccc(S(=O)(=O)c2cn(Cc3ccccc3Cl)c3ccc(F)cc3c2=O)cc1	-16%	16µM*	18µM*	-9%	0%	i
CCOC(=O)c1c(C)[nH]c(CCC(=O)Nc2ccccc2OCC)c1C	-5%	23µM*	?	.	0%	.
Cc1cc(C(=O)CSc2nc(N)cc(N)n2)c(C)n1C1CC1	-4%	0%	6%	-16%	-18%	i
CCCCCn1c(=O)[nH]c2cc(C(=O)N3CCN(Cc4ccc5c(c4)OCO5)CC3)ccc2c1=O	-10%	10µM*	4.6µM*	?	1%	i
COc1ccc(-c2noc(N3CCC(C(=O)N4CCN(c5ccccc5OC)CC4)CC3)n2)cc1	-24%	8.2µM*	10µM*	.	?	.
COc1cc(OC)cc(C(=O)N[C@H](C(=O)OCC(N)=O)C(C)C)c1	9%	-8%	-17%	-1%	1%	i
CCC(C)(C)n1nnnc1C(c1cc(OC)c(OC)c(OC)c1)N1CCN(c2ccccc2)CC1 (stereo not drawn)	27%	-22%	-9%	-22%	17%	i
CCN1C(=O)[C@H]2[C@@H](c3ccc(C)cc3)N3C(=O)N(c4ccc(C)cc4)C(=O)[C@@]3(Cc3ccc(Cl)cc3)[C@H]2C1=O	9%	21µM*	18µM*	2%	-23%	i
Cn1c(SCc2ccc(F)cc2)nc2ccc(C(=O)NCc3ccc(F)cc3)cc21	-17%	16µM*	16µM*	?	?	?
Cc1oc2c(CN3CCCCC3C)c(O)ccc2c(=O)c1-c1ccc(Br)cc1 (stereo not drawn)	-5%	5%	0%	6%	-8%	i

Screening results (PubChem)
